Assay [1] deals with Cytochrome P450 2D6 (Homo sapiens) (UniProt P10635). Nature of the assay: Cytochrome P450 family 2 subfamily D member 6 (CYP2D6) small molecule antagonists: luciferase biochemical (cell-free) qHTS assay (AID 1645840). Also: nearly all actives have a fitted effect of over 55% in size. Also: potency is read from the fitted curve at half-maximal effect. Summed up:
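P450-Glo CYP2D6 system: proluciferin substrate converted by enzyme to luciferin, read by luminescence proportional to activity. Enzyme-substrate mix with compound 10 min at room temperature, then NADPH regeneration 1 h before detection reagent.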
In general terms: In qHTS, concentration-response curves come from the screen itself.

Assay [2] concerns the target Cytochrome P450 2C9 (Homo sapiens) (UniProt P11712). Nature of the assay: Cytochrome P450 family 2 subfamily C member 9 (CYP2C9) small molecule antagonists: luciferase biochemical (cell-free) qHTS assay (AID 1645842). Also: nearly all actives have a fitted effect of over 55% in size. Also: potency is read from the fitted curve at half-maximal effect. Summed up:
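P450-Glo CYP2C9 system: proluciferin substrate with enzyme in mix containing 0.4% BSA, 10 min at room temperature, then NADPH regeneration solution added and incubated 1 h at 37C. Detection reagent stopped reaction; luminescence read after 20 min as RLU.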

Assay [3] has as its target Cytochrome P450 3A4 (Homo sapiens) (UniProt P08684). Kind of assay: Cytochrome P450 family 3 subfamily A member 4 (CYP3A4) small molecule antagonists: luciferase qHTS assay (AID 1645841). Also: nearly all actives have a fitted effect of over 45% in size. A digest of the protocol:
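P450-Glo CYP3A4 enzyme with proluciferin substrate preincubated 10 min with compound at room temperature, then NADPH regeneration 1 h. Luciferin detection reagent added for 20 min; luminescence recorded. Ketoconazole positive control.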

Assay [4] can be described thus: Primary qHTS for inhibitors of nuclear receptor binding SET domain protein 2 (NSD2) in an RCH-ACV wild type WT cells (2C) (AID 1645877; active = well fitted curve in the direction sought with a large enough effect; an effect the other way counts as inactive or inconclusive; also: potency is read from the fitted curve at half-maximal effect; nearly all actives have a fitted effect of over 70% in size).

Inconclusive results are not listed. Active and inactive are the calls of the source. Unless noted, calls follow the shape of the dose curve; as a rule, active = well fitted curve in the direction sought with a large enough effect in the repeat runs; inconclusive = weak or mixed curves; inactive = no such curve, though single readings can be large; an effect the other way counts as inactive or inconclusive.

Sequence of Cytochrome P450 2C9 (Homo sapiens) (P11712 whole entry, looked up): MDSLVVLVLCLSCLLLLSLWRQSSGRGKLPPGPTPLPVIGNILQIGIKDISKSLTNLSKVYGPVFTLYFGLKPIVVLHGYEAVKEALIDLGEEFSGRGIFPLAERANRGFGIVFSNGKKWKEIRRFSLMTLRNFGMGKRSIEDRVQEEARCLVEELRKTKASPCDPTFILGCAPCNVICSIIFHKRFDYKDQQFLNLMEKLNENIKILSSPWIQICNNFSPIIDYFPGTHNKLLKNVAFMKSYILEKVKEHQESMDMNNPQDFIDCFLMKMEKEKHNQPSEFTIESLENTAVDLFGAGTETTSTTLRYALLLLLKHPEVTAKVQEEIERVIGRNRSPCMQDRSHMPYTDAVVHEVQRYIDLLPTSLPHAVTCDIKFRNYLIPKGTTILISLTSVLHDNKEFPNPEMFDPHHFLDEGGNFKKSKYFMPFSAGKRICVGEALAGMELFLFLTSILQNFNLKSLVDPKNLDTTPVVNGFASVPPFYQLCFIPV
Sequence of Cytochrome P450 2D6 (Homo sapiens) (P10635 whole entry, looked up): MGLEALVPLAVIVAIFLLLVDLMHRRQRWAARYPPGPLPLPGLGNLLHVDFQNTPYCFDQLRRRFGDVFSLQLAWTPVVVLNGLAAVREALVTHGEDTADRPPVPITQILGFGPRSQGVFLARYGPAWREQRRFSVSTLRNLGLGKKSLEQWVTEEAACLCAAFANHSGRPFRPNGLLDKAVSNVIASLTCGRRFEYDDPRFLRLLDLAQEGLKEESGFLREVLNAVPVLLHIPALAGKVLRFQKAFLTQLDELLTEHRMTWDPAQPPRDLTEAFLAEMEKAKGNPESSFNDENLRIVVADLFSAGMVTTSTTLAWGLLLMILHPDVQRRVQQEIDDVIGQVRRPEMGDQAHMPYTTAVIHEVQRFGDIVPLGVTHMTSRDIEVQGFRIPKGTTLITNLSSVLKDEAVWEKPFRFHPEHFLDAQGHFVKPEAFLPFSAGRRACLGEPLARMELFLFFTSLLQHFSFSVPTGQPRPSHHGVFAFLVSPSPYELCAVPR
Sequence of Cytochrome P450 3A4 (Homo sapiens) (P08684 whole entry, looked up): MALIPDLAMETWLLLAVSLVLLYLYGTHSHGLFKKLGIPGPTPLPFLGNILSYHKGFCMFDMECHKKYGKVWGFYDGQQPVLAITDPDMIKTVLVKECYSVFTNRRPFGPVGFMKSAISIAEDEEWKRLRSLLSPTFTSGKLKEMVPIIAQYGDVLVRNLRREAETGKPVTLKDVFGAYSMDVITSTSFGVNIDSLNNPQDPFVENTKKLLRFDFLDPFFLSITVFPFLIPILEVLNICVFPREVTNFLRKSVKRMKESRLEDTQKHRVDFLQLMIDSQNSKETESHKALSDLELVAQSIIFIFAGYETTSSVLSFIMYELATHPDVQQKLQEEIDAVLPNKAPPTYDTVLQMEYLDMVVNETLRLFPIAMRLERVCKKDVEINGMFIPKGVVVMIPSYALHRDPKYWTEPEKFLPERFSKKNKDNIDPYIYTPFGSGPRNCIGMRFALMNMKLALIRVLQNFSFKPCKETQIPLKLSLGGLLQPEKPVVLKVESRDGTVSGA

Regarding `CC1(S(=O)(=O)O)CC(=O)c2ccccc2C1=O` (stereo not given), the Potency in assay [1] was 8.49 µM (active); in assay [2], 16.9 µM (active).
In the same order, the values of `CNCCCC1(c2ccccc2)OC(C)(C)c2ccccc21` (stereo not given) are 6.74 µM (active) and “inactive”.
On to `C[C@H]1CO[C@@H]2Cn3cc(C(=O)NCc4ccc(F)cc4F)c(=O)c(O)c3C(=O)N12`, for which the Potency entry in assay [1] and in assay [2] was “inactive” in each case.
For the compound `O=C(Nc1ccc(C(F)(F)F)cn1)N1CCN(c2ncccc2C(F)(F)F)CC1`, the Potency result in assay [1] is “inactive”. Moreover, the Potency in assay [2] is 3.01 µM (active).
In the case of `CCC(=O)O`, the Potency entry in assay [1] and in assay [2] was “inactive” throughout.
Consider `CCOc1ccc(-n2c(C(C)N(Cc3cccnc3)C(=O)Cc3ccc(F)c(C(F)(F)F)c3)nc3ncccc3c2=O)cc1` (stereo not given), for which the Potency is 23.9 µM (active) in assay [1] and 4.77 µM (active) in assay [2].
For `C[C@@H]1C[C@H](C)CN(CCC(=O)Nc2ccc(Br)cc2)C1`, in assay [1], the Potency was 0.0674 µM (active). In assay [2], the Potency entry was “inactive”.
The corresponding values for `O=C(NCCCN1CCC2(CC1)OCc1ccccc12)[C@H]1CCCN1Cc1ccccc1` are 2.13 µM (active) and “inactive”.
For `O=C(C1CCCCC1)N(CCN1CCN(c2ccccc2O)CC1)c1ccccn1`, the Potency in assay [1] is 10.7 µM (active); in assay [2] it was 12 µM (active).
Take `O=C(Nc1cc(C(F)(F)F)ccc1N1CCCCC1)c1ccncc1`: the Potency was 8.49 µM (active) in assay [1] and 2.13 µM (active) in assay [2].
The corresponding values for `CC(C)c1cccc(C(C)C)c1NC(=O)Nc1ccc(Sc2ccc([N+](=O)[O-])cc2)cc1` are “inactive” and “inactive”.
Take `CCN(CCNC(=O)Nc1ccccc1Br)c1cccc(C)c1`: the values for the Potency in assay [1] and in assay [2] were 1.9 µM (active) and 3.79 µM (active), respectively.
Take `CCn1c(-c2nonc2N)nc2c(C#CCO)ncc(OCCCN)c21`: the Potency entry in assay [1] and in assay [2] was “inactive” in each case.
As for `CN(C)CCOc1cc(NS(=O)(=O)c2c(Cl)cc(C(F)(F)F)cc2Cl)ccc1Cl`, the Potency in assay [1] is 16.9 µM (active); in assay [2], 8.49 µM (active).
For the compound `Fc1ccc(N2CCN(CCC3OCCc4ccccc43)CC2)cc1` (stereo not given), the Potency in assay [1] was 1.9 µM (active). Moreover, the Potency entry in assay [2] was “inactive”.
As to `CC(C)c1cc2c(N3CCN(C4=NCC(C)(C)S4)CC3)ncnc2s1`, in assay [1], the Potency is 3.01 µM (active). In addition, the Potency entry in assay [2] was “inactive”.
`O=c1cc(N2CCOCC2)nc2c3ccccc3ccn12`: the Potency is 19 µM (active) in assay [1] and 15.1 µM (active) in assay [2].
For the compound `COc1ccc([C@H](Cc2ccncc2)c2ccccc2)cc1OC1CCCC1`, the Potency in assay [1] is 12 µM (active); in assay [2], 0.425 µM (active).
Turning to `COc1ccc(S(=O)(=O)N2CCC[C@H]2C(=O)Nc2cc(C)cc(C)c2)cc1`, the Potency result in assay [1] is “inactive”. Moreover, in assay [2], the Potency was 0.674 µM (active).
For the compound `Clc1cccc(COc2cncc(N3CCNCC3)n2)c1`, the Potency in assay [1] was 8.49 µM (active). Besides, the Potency entry in assay [2] was “inactive”.
`CCCc1ccc(OCC(=O)N(Cc2nc(-c3cccnc3)no2)C(C)C)cc1`: the Potency in assay [1] is 19 µM (active); in assay [2] it was 2.13 µM (active).
With `Cc1nnc(-c2ccc(-c3ccc(C(=O)Nc4ccc(O)c(N5CCN(C)CC5)c4)cc3)c(C)c2)o1`, the Potency result in assay [1] and in assay [2] was “inactive” in each case.
`Nc1nc2c(s1)CCN(Cc1ccc(Cl)cc1)CC2`: the Potency in assay [1] is 1.9 µM (active); in assay [2], 15.1 µM (active).
For `O=S(=O)(O)Oc1ccc(C(c2ccc(OS(=O)(=O)O)cc2)c2ccccn2)cc1`, the Potency entry in assay [1] and in assay [2] was “inactive” each time.
Take `Cn1ncc(Cl)c1-c1cc(C(=O)N[C@H](CN)Cc2cccc(F)c2)sc1Cl`: the Potency in assay [1] was 2.68 µM (active); in assay [2] it was 9.52 µM (active).
Regarding `CCC[C@@]1(CCc2ccccc2)CC(O)=C([C@H](CC)c2cccc(NS(=O)(=O)c3ccc(C(F)(F)F)cn3)c2)C(=O)O1`, the figures for the Potency in assay [1] and in assay [2] were 6.01 µM (active) and 26.8 µM (active), respectively.
In the same order, the values of `O=C(N[C@@H]1CCCc2c1cnn2-c1ccc(F)cc1F)c1ccccn1` are “inactive” and 21.3 µM (active).
As to `O=P(O)(O)OC(CO)CO`, the Potency entry in assay [1] and in assay [2] was “inactive” throughout.
Turning to `CC(C)Nc1nc(Nc2ccccc2)nc(-c2ccccc2)n1`, in assay [1], the Potency result was “inactive”. The Potency in assay [2] is 7.56 µM (active).
On to `CNCc1cc(-c2ccccc2F)n(S(=O)(=O)c2cccnc2)c1`, for which the Potency in assay [1] is 19 µM (active). Also, the Potency entry in assay [2] is “inactive”.
Take `CCNC1(C(N)=O)CCN(c2ncnc3c2nc(-c2ccccc2Cl)n3-c2ccc(Cl)cc2)CC1`: the Potency is 16.9 µM (active) in assay [1] and 2.13 µM (active) in assay [2].
For `CCC(C)c1ccc(NC(=O)Cn2cnc3c2c(=O)n(C)c(=O)n3C)cc1` (stereo not given), the Potency result in assay [1] was “inactive”. In addition, the Potency in assay [2] is 12 µM (active).
In the same order, the values of `CC#C[C@@H](CC(=O)O)c1ccc(OCc2ccc(CN3CCC4(C=Cc5ccccc54)CC3)s2)cc1` are 15.1 µM (active) and 23.9 µM (active).
As for `Nc1nc(O)c(C2=C3C(=Nc4ccccc43)C(=O)NCC2)[nH]1`, the Potency entry in assay [1] and in assay [3] was “inactive” each time. Moreover, the Potency in assay [4] was 16.3 µM (active).
Regarding `Cc1cn2c(n1)Cc1ccc(Cl)cc1C(c1ccc(N)cc1)=N2`, the Potency in assay [1] was 16.9 µM (active); in assay [2] it was 12 µM (active).
In the case of `Cc1cnn(-c2ccccc2)c1NC(=O)COCc1ccccc1`, the Potency entry in assay [1] was “inactive”. Also, the Potency in assay [2] was 10.7 µM (active).
For `CCCC(CCC)C(=O)NCc1ccc2c(cnn2-c2ccccc2OC)c1`, the Potency in assay [1] is 13.5 µM (active); in assay [2], 1.9 µM (active).

Values taken from PubChem BioAssay (NCATS).
